From PubChem BioAssay
Rows were chosen to be rich in hits. Some 21% of all compounds tested hit in one or more screens of this group.
Pf growth 96h – inhibits malaria parasite growth, 96 h. P. falciparum luciferase reporter growth, 96 h. Potency, µM (highest dose often 28.7 µM), most hits filed as inhibitors. hit rate 6.9% among 320,000. AID 504834
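Compounds incubated with erythrocytes infected by luciferase-expressing P. falciparum (2% hematocrit, 0.05% parasitemia final) for 96 hours, 37 C in 5% CO2. Growth inhibition scored as decreased luciferase luminescence.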
Pf growth 48h – inhibits P. falciparum growth in the first generation, 48 h; P. falciparum luciferase growth in erythrocytes, 48 h; Potency, µM (titrated, usually from 28.7 µM), actives largely listed as inhibitors; hit rate 5.9% among 310,000
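First compound was added to culture medium, then infected red cells at 0.1% parasitemia and 2% hematocrit (final). After incubation at 37 C under 5% CO2, luciferase detection reagent was dispensed and light output recorded.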
Shiga inhibitor – Shiga toxin inhibition | Vero cells, Shiga toxin protein synthesis inhibition reporter | AID 2315 | hit rate 9.2% among 290,000 | inhibition, % at 38.7 µM; in the data active means inhibition mostly above about 28%, no sharp cut-off; inactive means mostly below about 43%
Sm TGR inh – blocks Schistosoma mansoni thioredoxin glutathione reductase; purified TGR, DTNB reduction, TNB absorbance 405 nm; Potency, µM (titrated, usually from 114 µM), actives largely listed as inhibitors; hit rate 3% among 360,000; AID 485364; further: nearly all actives have a fitted effect of over 60% in size
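TGR 20 nM + NADPH 100 uM (dispensed conc.), cpd preinc 15 min RT; start with NADPH (500 uM addition) then DTNB (15 mM addition). Kinetic TNB absorbance, 405 nm filter. Four-parameter Hill fit across titration.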
Cycloheximide cs – counter-screen hit for Shiga toxin inhibitors, cycloheximide; cell reporter, cycloheximide protein synthesis inhibition counterscreen; max response, %; hit rate 12% among 300,000; AID 2314; in the data active means max response mostly above about 13%, no sharp cut-off; inactive means mostly below about 14%; further: read at 38.3 µM for the half of the compounds with a filed dose
NS1 function inh – blocks influenza NS1 protein function | hit rate 0.4% among 270,000 | Potency, µM (titrated, usually from 46.1 µM); calls by dose curve; further: actives are rising curves; nearly all actives have a fitted effect of over 50% in size
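Compounds were scored for reversing the slow growth caused by influenza A NS1 in S. cerevisiae, measured by optical density at 600 nm. Assay medium contained 2% galactose at pH 6.0; NS1-free yeast of the same strain were the positive control.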
A number is an active result; - = inactive; ? = inconclusive; . = no result shown; [ ] = dose if it differs, or a comment. Unless noted, the call rests on the fitted dose curve; in most records, active means well fitted curve in the direction sought with a large enough effect; inconclusive means small, poorly fitted or top-dose-only effect, or another doubt; inactive means no such curve, though single readings can be large; an effect the other way counts as inactive or inconclusive.

SMILES	Pf growth 96h	Pf growth 48h	Shiga inhibitor	Sm TGR inh	Cycloheximide cs	NS1 function inh
CCCSCCCNC(=O)CN1C(=O)COc2ccc(S(=O)(=O)N3CCCCCC3)cc21	.	.	.	-	.	.
CCOC(=O)c1snc(-c2ccc(F)cc2)c1N	.	-	103	-	35	-
COc1ccc(OCc2cc(C(=O)N(C)Cc3cc(C4CC4)n[nH]3)no2)c(Cl)c1	-	9.3µM	138	?	40	-
CCC(C)C(NC(=O)c1ccccc1NC(=O)c1ccco1)C(=O)NNC(=O)c1ccc(OC)cc1 (stereo unspecified)	8.28µM	9.28µM	-	-	-	-
COc1ccc(C(=O)Nc2ccc(/C(C)=N/NC(=O)c3ccncc3)cc2)cc1	-	-	-	-	26	-
O=C(Nc1ccc(Cl)cc1F)c1cccc2ccccc12	?	-	34	-	27	-
CCOC(=O)N1CCN(C(=O)/C=C/c2ccc3c(c2)OCO3)CC1	?	-	-	-	-	-
O=S(=O)(c1cccc(S(=O)(=O)N2CCOCC2)c1)N1CCCCC1	-	.	-	-	-	-
Cc1cn([C@@H](CCCCNC(=O)OC(C)(C)C)C(=O)NCCCCCCCCCCC(=O)N2CCN(C(=O)OC(C)(C)C)CC2)nn1	5.2µM	2.6µM	.	-	.	.
COc1cc(NC(=O)C2CC(c3ccccc3Cl)=NO2)cc(OC)c1OC (stereo unspecified)	-	-	-	-	-	-
COc1ccc(OCC(=O)Nc2sc3c(c2C(=O)NCC2CCCO2)CCC3)cc1 (stereo unspecified)	-	?	-	-	-	?
O=C(COc1ccc(-c2ccccc2)cc1)N1CCCC1	-	?	-	-	-	-
CC1CCCN(C(=O)CSc2nc3ncccc3[nH]2)C1 (stereo unspecified)	-	-	33.1	-	14.9	-
Cc1ccc(C(=O)N2CC(C)SC2=Nc2cccc(S(=O)(=O)N(C)C)c2)cc1 (stereo unspecified)	?	-	-	-	-	-
Cc1noc(C)c1COC(=O)c1cccc(S(=O)(=O)N2CCOCC2)c1	-	?	.	-	.	.
CCOc1ccc(-n2c(C)nc3cc(C(=O)NCc4ccc(C)cc4)ccc32)cc1	.	.	.	-	.	.
CCN(CC)S(=O)(=O)c1ccc(N2CCCC2)c(NC(=O)c2ccccc2OC)c1	10.4µM	?	-	-	-	-
COc1ccc(Cn2c(O)c(C=Nc3ccc(C)cc3)c3ccccc3c2=O)cc1	-	-	-	-	-	-
COC(=O)c1coc(-c2ccc(C)cc2)c1C(=O)OC	-	-	66	-	39	-
COc1ccc(NC(=O)C2CCN(c3ncnc4c3nc3n4CCCCC3)CC2)c(OC)c1	?	-	-	-	-	-
C/C(=N\NC(=O)c1cc(C)[nH]n1)C(C)(C)C	?	-	-	-	-	-
C#CCOCCOCCOCCNc1nc(N2CCN(C(=O)CCCCCCCCCCNC(=O)Cn3cc(CCCCCN)nn3)CC2)nc(N2CCN(C(=O)CCCCCCCCCCNC(=O)[C@@H]([C@H](C)O)n3cc(C)nn3)CC2)n1	0.522µM	0.329µM	.	?	.	.
COc1ccc(-c2nc3ccccc3o2)cc1NC(=O)c1cc(Br)ccc1OC	.	.	.	-	.	.
C/C(=N\NC1=NCCN1)c1ccccc1	?	-	-	-	-	-
COc1ccc(-n2cc3ccc([N+](=O)[O-])cc3n2)cc1	-	-	115	-	37	-
SMILES	Pf growth 96h	Pf growth 48h	Shiga inhibitor	Sm TGR inh	Cycloheximide cs	NS1 function inh
NC(=O)c1c(NC(=O)c2ccco2)sc2c1CCC2	-	.	44	?	22	-
CNC(=O)C1CCC(Cn2c(=O)c3sccc3n(CC(=O)Nc3cc(F)ccc3F)c2=O)CC1 (stereo unspecified)	.	.	.	-	.	.
COc1cc2c(cc1OC)C(Nn1cnnc1)=NC1(CCCC1)C2	-	-	-	-	-	-
COc1cc(-c2cc(C(=O)Nc3cc(S(=O)(=O)N4CCOCC4)ccc3C)c3ccccc3n2)cc(OC)c1OC	1µM	2.9µM	.	-	.	.
COc1ccc(Cl)cc1C(=O)C1CCCN(Cc2cnc(N3CCOCC3)s2)C1 (stereo unspecified)	10µM	?	-	-	-	-
COc1cccc(C2(c3cccc(OC)c3)CC2C(=O)Nc2cccc3ccccc23)c1 (stereo unspecified)	5.2µM	9.3µM	-	-	-	-
COc1cc(N2Cc3ccccc3C2)ccc1C=O	-	-	-	?	-	-
Cc1nc(C(=O)NNC(=O)Nc2ccccc2)cs1	-	-	-	-	13	-
CC(OC(=O)c1ccc2c(c1)OCCO2)C(=O)NC1CCCCC1C (stereo unspecified)	-	-	.	-	.	.
O=S(=O)(c1ccc(OCc2ccc(Br)cc2)cc1)N1CCOCC1	6.6µM	-	.	-	.	.
O=c1[nH]c(SCc2c(F)cccc2Cl)nc2c1CCC2	.	.	.	-	.	.
C=CCNC(=O)Nc1ccc2nc(C)sc2c1	?	-	-	-	-	-
Cc1c(/C(O)=C2/C(=O)C(=O)N(CCN3CCOCC3)C2c2cccs2)cnn1-c1ccccc1 (stereo unspecified)	-	-	86	35µM	40	-
O=C(Cc1ccc(Cl)cc1)Nc1ccc(Br)cn1	?	-	72	-	36	-
Cc1ccc(S(=O)(=O)N2CCCCC2)cc1NC(=O)COC(=O)c1ccc2c(c1)OCO2	-	-	-	-	-	-
O=C(Nc1ccc(F)cc1F)c1cccc(C(=O)Nc2ccc(F)cc2F)n1	?	-	-	-	-	-
CCOC(=O)c1ccc(NC(=O)C2C3CCC(C3)C2C(=O)O)cc1 (stereo unspecified)	.	-	-	-	-	-
C[C@@H]1CC[C@H]2C(=O)N3[C@@H](CC[C@@H](C)[C@@H]3c3ccc(Br)cc3)C(=O)N2[C@H]1c1ccc(Br)cc1	?	?	-	-	-	-
N#Cc1ccc(CSc2nnc(NC(=O)C3CC(=O)N(c4ccc5c(c4)OCCO5)C3)s2)cc1 (stereo unspecified)	-	-	-	-	11	-
CCCc1cc2c(cc1NC(=O)c1ccc(Br)cc1)OCO2	-	-	-	-	-	-
CCOC(=O)c1c(-c2ccccc2)nc2cc(C)ccn12	-	-	76	-	54	-
COc1ccccc1Cn1c(SCC(=O)C(C)(C)C)nc2cc(C(=O)N3CCC4(CC3)OCCO4)ccc2c1=O	?	5.9µM	-	-	-	.
O=S(=O)(NN1CCOCC1)c1cc(Cl)cc(Cl)c1O	1.7µM	-	-	-	-	-
CCOC(=O)N1CCN(S(=O)(=O)c2ccc(C(=O)N(CCCN(C)C)c3nc4ccc(Cl)cc4s3)cc2)CC1	-	?	-	-	-	-
O=c1oc2cc(OCc3nn[nH]n3)ccc2c2c1CCCC2	?	-	-	-	-	?
